# Bioassay records deposited in PubChem by National Center for Advancing Translational Sciences (NCATS).
# Only some compounds are listed: those with a hit (about 7% of all), similar ones and a draw of the others.
# ATXN2 expr inh – Primary qHTS for Inhibitors of ATXN expression; actives 0.72% (n = 360,000); HEK-293 ATXN2-luciferase reporter, luminescence, 24 h; Potency, µM (titrated, usually from 57 µM), without a hit: at the highest dose activity change, negative = inhibition, usual class: inhibitors; note: potency is the fitted concentration of half-maximal effect; % is set by controls: 0 for no effect and ±100 for the full control effect; nearly all actives have a fitted effect of over 55% in size
#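 ATXN2-luciferase reporter cells (luciferase flanked by upstream and downstream ATXN2 gene portions) were treated 24 h at 37 °C with compounds at up to 57 uM. SteadyGlo luminescence gave expression; GF-AFC fluorescence gave viability.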
# ATXN viability – Viability Counterscreen for Primary qHTS for Inhibitors of ATXN expression | Potency, µM (series often up to 56.7 µM), actives largely listed as cytotoxic | S2 cells (HEK-293 line with an ATXN2-luciferase reporter) viability, CellTiter-Fluor protease fluorescence, 24 h | actives 0.49% (n = 400,000); note: potency is the fitted concentration of half-maximal effect; nearly all actives have a fitted effect of over 40% in size
# D3 antag – qHTS of D3 Dopamine Receptor Antagonist: qHTS; D3R cells, DiscoveRx beta-arrestin luminescence, antagonist mode; active compounds read low; max response, negative = inhibition, %; actives 2.5% (n = 360,000); AID 652054, 2013; in the data active = max response below about -50%; inconclusive = no clear call, values can overlap the other calls; note: % is set by controls: 0 for no effect and ±100 for the full control effect
# Target sequence (P35462 whole entry, looked up): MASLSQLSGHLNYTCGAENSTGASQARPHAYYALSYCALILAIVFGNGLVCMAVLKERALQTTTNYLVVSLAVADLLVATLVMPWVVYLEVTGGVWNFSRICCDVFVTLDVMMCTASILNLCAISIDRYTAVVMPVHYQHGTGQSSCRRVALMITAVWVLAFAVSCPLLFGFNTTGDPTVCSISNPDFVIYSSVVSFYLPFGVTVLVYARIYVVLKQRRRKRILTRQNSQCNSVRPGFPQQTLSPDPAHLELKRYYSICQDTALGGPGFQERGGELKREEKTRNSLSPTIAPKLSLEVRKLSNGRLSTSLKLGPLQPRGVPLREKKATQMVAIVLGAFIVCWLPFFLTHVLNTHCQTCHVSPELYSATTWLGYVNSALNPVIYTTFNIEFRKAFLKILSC
#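 Cells expressing the human receptor were seeded at 1500 cells/well, incubated overnight at 37 degrees C in 5% CO2, then exposed to library compounds with dopamine controls for 90 minutes at 37 degrees C before luminescent detection.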
# IL-1B inflam inh – qHTS for Inhibitors of Inflammasome Signaling: IL-1-beta AlphaLISA Primary Screen. THP-1 LPS/ATP IL-1B secretion, AlphaLISA, 16 h; active compounds read low. activity change, % at 57.5 µM. actives 4.7% (n = 360,000). AID 743279, 2014; in the data active = activity change below about -50%; inconclusive = mostly about -30% to -49%; note: % is set by controls: 0 for no effect and ±100 for the full control effect
#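 Secreted IL-1B measured by AlphaLISA bead assay after 16 h compound exposure of THP-1 cells; compounds (final up to 57.5 uM) added 1 h before LPS (250 ng/mL) and ATP (1.25 mM) stimulation; lower signal means less secretion.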
# D3 ag – qHTS of D3 Dopamine Receptor Agonist: qHTS. actives 0.58% (n = 410,000). max activation, %. AID 652048, 2013. D(3) dopamine receptor (Homo sapiens), P35462. D3R DiscoveRx beta-arrestin cells, luminescence, 90 min; in the data active = max activation above about 30%; note: 0% is about no effect
#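 Agonist-mode cell screen: cells plated at 1500/well and incubated overnight at 37 °C, then exposed to library compounds for 90 min at 37 °C. Detection reagent was added for 30–60 min at room temperature, and luminescence was read.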
# a7 integrin act – qHTS for Activators of Integrin-Mediated Alleviation for Muscular Dystrophy; Potency, µM (top dose mostly 38.3 µM), without a hit: top-dose activation, hits mostly activators; alpha7betagal myoblasts, beta-gal FDG fluorescence, 48 h; actives 0.064% (n = 350,000); AID 624291, 2012;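 note: potency is the fitted concentration of half-maximal effect; 100% = response of the positive control SU9516; nearly all actives have a fitted effect of over 60% in size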
#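 alpha7betagal+/- myoblasts (passage 13, 250/well) treated 48 h at 37C with compounds at 1:260 dilution of DMSO stock. Lysed, then beta-galactosidase activity read as FDG fluorescence (ex 480/em 540) after 30 min, with pre-read for autofluorescence.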
# * marks the source's active call; other numbers are inactive results; i = inactive; ? = inconclusive; / = no result shown; [ ] = dose if it differs, or a comment. Unless noted, calls come from the whole dose curve; as a rule, active = well fitted curve in the direction sought with a large enough effect; inconclusive = small, poorly fitted or top-dose-only effect, or another doubt; inactive = no such curve, though single readings can be large; an effect the other way counts as inactive or inconclusive.
SMILES,ATXN2 expr inh,ATXN viability,D3 antag,IL-1B inflam inh,D3 ag,a7 integrin act
CC1CN(Cc2c(O)ccc3c2oc(=O)c2ccccc23)CC(C)O1 (centres undefined),/,?,-66*,-14,-30,-43%
CCC(C)(C)n1nnnc1C(c1cc2ccc(OC)cc2[nH]c1=O)N1CCN(C2CCCCC2)CC1 (centres undefined),-1%,?,-64*,-24,-24,5%[7.66 µM]
Cc1nnc(SCC(=O)Nc2nccs2)o1,-2%,i,16,13,10,11%
O=C(CNS(=O)(=O)c1ccccc1)OCC(=O)c1ccc([N+](=O)[O-])cc1,-15%,i,2,0,-2,-23%
OC(C#CCN1CCCCC1)(c1ccccc1)c1ccccc1,15%,i,-79*,-5,-22,6%
COC(=O)c1c(-c2ccc(S(C)(=O)=O)cc2)sc2cc(OC)ccc12,34%,i,67,-20,31*,-18%
CCN(N=O)[C@@H](Cc1ccccc1)CN(N=O)[C@@H](Cc1ccccc1)CN(C)N=O,-15%,i,0,-8,32*,24%
CCN1C[C@@H]2[C@@H]3C(=O)N(C)C(=O)[C@@H]3[C@](CC)(C1=O)N2C(=O)c1ccc(F)cc1,2%,i,24,0,6,24%
Cc1cc(C)n2nc(/C(C#N)=C/c3ccccn3)c(C#N)c2n1,?,?,-22,-98*,-5,-39%
O=C(c1ccccc1)c1ccccc1C(=O)N1CCCC1,-7%,i,-50*,-7,-3,23%
c1ccc2c(c1)OCCOCCOCCOCCOCCOc1ccccc1OCCOCCOCCO2,-31%,?,1,-73*,1,-54%
Cc1ccc(-n2nc3c(SCCN4CCOCC4)nnc(C)c3c2C)cc1,-1%,i,-10,-25,-1,-44%
Cc1ccc(C(C)C)c(OCC(=O)Nc2ccc3c(c2)nc(CN2CCCC2)n3C)c1,-5%,i,-67*,-50*,-12,-39%
C[N+](C)(C)CCCCCC[N+](C)(C)C,-5%,i,-22,19,-9,/
COc1ccc(C2=NS(=O)(=O)N(C)C(C(=O)N3CCc4ccccc4C3)=C2)cc1OC,?,i,-2,37,0,-14%
Cc1cc2ccccc2n1CCNC(=O)C(C)Oc1ccccc1 (centres undefined),-12%,i,-60*,-17,-18,14%
O=C(CSc1ccccn1)N/N=C/c1cc([N+](=O)[O-])ccc1O,/,?,-15,243,-9,-35%
Cc1ccc(CCNC(=O)CCc2cn(Cc3ccccc3C)c3ccccc23)cc1,/,/,/,/,-10,/
Cc1cc(C(=S)N2CCOCC2)c(C)n1-c1ccc(F)cc1,7%,i,0,-7,2,?
COc1ccc(C2(O)CCN(CC(=O)Nc3nc(-c4ccccc4)cs3)CC2)cc1,-3%[11.3 µM],?,5,-98*,-12,-33%
O=C(O)CCCCNCc1ccccc1,3%,i,-8,1,-11,9%
COc1cc(/C=N/N=C2/NC(=O)C(CC(=O)O)S2)ccc1OCc1ccc(Cl)cc1 (centres undefined),71%,i,8,15,-1,25%
Cc1ccc(-n2nnnc2Sc2ccc(S(=O)(=O)NCCN(C)C)cc2[N+](=O)[O-])cc1,?,?,0,-51*,-5,-52%
COC(=O)c1ccc(/C=C(\C#N)c2ccccn2)cc1,28%,?,-18,25,-9,-48%
C#CCOCCOCCOCCNc1nc(N2CCOCC2)nc(N2CCN(C(=O)[C@H](C)n3cc(CCC(=O)O)nn3)CC2)n1,8%,i,9,17,14,7%
SMILES,ATXN2 expr inh,ATXN viability,D3 antag,IL-1B inflam inh,D3 ag,a7 integrin act
CCOc1ccc(/C=N/Nc2ccccn2)cc1OC,46%,i,?,-4,-14,-17%
O=C(c1ccco1)N1CCN(Cc2nc3ccc([N+](=O)[O-])cc3c(=O)n2-c2ccccc2F)CC1,-9%,i,26,70,1,-25%
S=c1[nH]nc(COc2ccccc2)n1/N=C/C(Cl)=C/c1ccccc1,-18%,?,-16,-91*,-5,-56%
O=C(COC(=O)C1(c2ccccc2F)CCCC1)NC1CCS(=O)(=O)C1 (centres undefined),-8%,i,-62*,-1,-5,4%
Clc1cccc(-c2ccc(CNCCCN3CCOCC3)o2)c1,-12%,i,-80*,-23,-23,-14%
CC(C)c1ccc(NC(=O)C2CC3CCC2C3)cc1 (centres undefined),117%,i,6,-56*,-2,10%
Cc1nc2scc(-c3ccccc3)c2c(=O)n1N,1%,i,-15,-10,5,-8%
O=C(Nc1ccccc1C(=O)OCc1cc(=O)n2nc(C3CC3)sc2n1)c1ccc(Cl)cc1,3%,i,/,/,0,/
O=C(CCN1CCc2ccccc21)c1ccc2c(c1)OCCO2,-30%,?,?,?,5,-55%
CC(Sc1nc(N)cc(=O)[nH]1)C(=O)NCC(=O)Nc1ccc(F)c(F)c1F (centres undefined),-6%,i,-4,-4,5,-43%
O=C(NC1=C(NC2CCS(=O)(=O)C2)C(=O)c2ccccc2C1=O)c1ccccc1 (centres undefined),?,30µM*,?,-93*,-17,-59%
CC(=O)Nc1ccc(Nc2nc3ccccc3nc2NS(=O)(=O)c2ccc(Cl)c([N+](=O)[O-])c2)cc1,-6%,i,-91*,-108*,3,11%
CCc1ccc(CN2CCN(c3ncccn3)CC2)cc1,/,/,?,46,61*,-1%
CC(=O)/C(=N\Nc1ccccc1Cl)Sc1nnc(-c2ccccc2)n1-c1ccccc1,-5%,i,0,-8,-8,2%
CCCCNC(=S)N1CCn2cccc2C1c1ccc(F)cc1 (centres undefined),-18%,i,-6,-86*,-4,-31%
O=C(c1ccc2c(c1)OCO2)C1CCCN(Cc2cccc(C(F)(F)F)c2)C1 (centres undefined),-14%,i,-115*,15,-15,0%
CCCCOc1ccc(NC(=O)CSc2nnnn2C)cc1,24%,i,-113*,0,-5,-7%
O=C(C1COc2cc(S(=O)(=O)Nc3ccc(Cl)cc3)ccc2O1)N1CCCC1 (centres undefined),-14%,i,/,/,16,/
Cc1cccc(N2C(N)=C(C#N)C(C#N)(C#N)C2c2ccccc2)c1 (centres undefined),5%,i,24,-9,7,-1%
COc1ccc(-c2nnn(Cc3nc(N)nc(N4CCOCC4)n3)n2)cc1OC,-1%,i,47,-28,-4,-37%
CN=c1scc(-c2ccccc2F)n1/N=C/c1ccc[nH]1,3.2µM*,?,-24,?,-8,3%
